HIF-2a block: HIF-2a inhibition | 786-0 RCC cells HIF-2a reporter, luciferase luminescence, overnight | inhibition, % at 18.8 µM | 360,000 compounds, 0.72% hits;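 active means inhibition of the luminescence signal of 40% or more relative to plate controls, in a single-dose primary screen at 18.75 µM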
TWEAK-Fn14 inh: blocks TWEAK-Fn14 interaction in a reporter cell assay | AID 1159606 | 360,000 compounds, 2% hits | inhibition, % at 10 µM | TWEAK-stimulated Fn14 reporter cells, luciferase luminescence, 8 h; in the data active means inhibition above about 50%
Peg3 promoter: inhibitors of Peg3 promoter; HeLa PEG-Prom luciferase reporter, luminescence, overnight; inhibition, % at 20 µM; 360,000 compounds, 1.7% hits;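 active means inhibition of at least 50% at 20 µM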
LMP1 NFkB inh: inhibitors of Epstein-Barr LMP1-induced NF-kappaB reporter. LMP1-induced NF-kappaB luciferase reporter cells, luminescence. AID 504558. 350,000 compounds, 0.69% hits. inhibition, % at 12.5 µM; in the data active means inhibition above about 41%
TROY signal inh: TROY signaling inhibition | Q293 LMP1-TROYcd NF-kB luciferase reporter, 4 h | inhibition, % at 10 µM | 360,000 compounds, 0.98% hits | AID 1347056;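 active means compounds whose plate-normalised and pattern-corrected inhibition of the luciferase reporter signal at the single screening dose is 50% or more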
MITF TRPM1 inh: MITF TRPM1 promoter inhibition in SK-MEL-5 cells. 330,000 compounds, 0.83% hits. SK-MEL-5 TRPM1 promoter luciferase, 24 h. inhibition, % at 12.5 µM;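 active means mean inhibition across replicates of 60% or more, whatever share of single replicates reaches that level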
Each line names hits and unclear results; the compound was inactive in the other large screens; ! = repeats disagree. Shown are actives, neighbours in structure and some others; about 4% of the full set was active somewhere.

COc1cc(/C=C2/SC(=S)N(Cc3ccccc3)C2=O)ccc1OCC(=O)O	LMP1 NFkB inh 46.9
CC1CCCN(C(=O)CCNC(=O)Cn2cnc3ccccc3c2=O)C1 (stereo not given)	none
O=C(Nc1nc(-c2ccccn2)cs1)c1ccccc1-n1cnnn1	MITF TRPM1 inh 65
CCC(C)NC(=O)c1oc2ccc(S(=O)(=O)N3CCC4(CC3)OCCO4)cc2c1C (stereo not given)	none
CSc1ncnc2c1ncn2CCCNc1ccc(C)c(C)c1	none (no result: MITF TRPM1 inh)
CC(C)c1ccc(C2NC(=O)NC3=C2CCc2ccccc23)cc1 (stereo not given)	TWEAK-Fn14 inh 76.3, TROY signal inh 54.9
C[C@H](NC(=O)c1ccco1)C(=O)NCc1cccs1	none
CC1(c2ccc3ccccc3c2)NC(=O)N(CC(=O)Nc2ncccc2O)C1=O (stereo not given)	none
COCCCNc1ncnc2ccc(C)cc12	TROY signal inh 54.9
CCOc1ccccc1N1CCN(C(=O)c2ccc3c(c2)OCO3)CC1	none
Nc1c(S(=O)(=O)c2cccs2)c2nc3ccccc3nc2n1Cc1cccs1	TROY signal inh 70
COc1ccc(OC)c(NC(=O)c2ccno2)c1	none
NCC(c1ccco1)c1c[nH]c2ccccc12 (stereo not given)	none
COc1ccc(OC)c(NC(=O)C(=O)NCCC2=CCCCC2)c1	TWEAK-Fn14 inh 77.8
Cc1ccc(NC(=O)N2CCCc3ccccc32)cc1	none
CCN1C(=O)/C(=C/N(C(C)=O)c2ccccc2)N(c2ccccc2)C1=S	HIF-2a block 86.4
CCc1ccc(NC(=O)CCC(=O)Nc2nnc(C(F)(F)F)s2)cc1	none
CC(=NNc1nc2ccccc2s1)c1ncccn1	LMP1 NFkB inh 62.8
Cc1cc(-c2nc3ncccc3o2)ccc1NC(=O)c1ccc([N+](=O)[O-])o1	none
O=C(CN1CCN(C(=O)c2cncn2-c2ccccc2)CC1)Nc1ccccc1Cl	none
COc1ccccc1CNC(=O)c1cccc(S(=O)(=O)N2CCCC2)c1	none
O=C1c2ccccc2C(Nc2cccnc2)N1Cc1ccccc1 (stereo not given)	LMP1 NFkB inh 81.9
O=C(O)c1cccc(N(CCO)CCO)c1	none
Cn1cc(CN2CCC(C(=O)Nc3cccc(-c4cccc(F)c4)c3)CC2)cn1	none
Nc1c(C(=O)Nc2nccs2)sc2nc(-c3cccs3)cc(C(F)(F)F)c12	none
C=CCN1C=CC(=C/C=C(/C#N)C(=O)OCC)C=C1	TWEAK-Fn14 inh 50
CC(=O)c1c(C)[nH]c(C(=O)CSc2ncnc3sc(-c4ccccc4)cc23)c1C	TWEAK-Fn14 inh 63.7
CC(C)C(=O)c1cn(CC(=O)NCC2CCCO2)c2ccccc12 (stereo not given)	none
Cc1cc(Br)cn2c(CC(C)(C)C)c(C3CCCCC3)nc12	none (no result: LMP1 NFkB inh, MITF TRPM1 inh)
CN(c1ccccc1)S(=O)(=O)c1cc(C(=O)NCc2ccco2)ccc1Cl	none (no result: MITF TRPM1 inh)
C=CCn1c(C)cc(C2=NNC(=NC(C)(C)C)SC2)c1C	HIF-2a block 48.5, TWEAK-Fn14 inh 83.1, LMP1 NFkB inh 57.3, MITF TRPM1 inh 79.2
Cc1onc(-c2ccccc2)c1C(=O)OCC(=O)NCc1ccc(F)cc1	none
COc1ccc(N(C(=O)Cn2nnc(-c3ccccc3F)n2)C(C(=O)NCC2CCCO2)c2ccc(Cl)cc2)cc1 (stereo not given)	Peg3 promoter 58.1
CCC1CSC(Nc2ccc(C(=O)/C=C/c3ccc(OC)c(OC)c3)cc2)=N1 (stereo not given)	TWEAK-Fn14 inh 74, Peg3 promoter 91
CCC(C)c1ccc(S(=O)(=O)N2CCN(C(=O)COc3ccc4c(C)cc(=O)oc4c3)CC2)cc1 (stereo not given)	TWEAK-Fn14 inh 57.6 (no result: TROY signal inh)
O=C(Cc1ccc(-n2c(=O)c3sccc3n(CC(=O)Nc3ccccc3F)c2=O)cc1)NCc1ccco1	LMP1 NFkB inh 69
Cc1ccc(C2(C)NC(=O)N(CC(=O)N(C)CC(=O)Nc3cccc4ccccc34)C2=O)cc1 (stereo not given)	none
Cn1ccc2cc(-c3ccc4ncnc(NCc5cccs5)c4c3)ccc21	TWEAK-Fn14 inh 55.0
COc1ccc(C(CNC(=O)c2ccc(-c3cccc(C(F)(F)F)c3)o2)N2CCOCC2)cc1 (stereo not given)	none
CCNC(=O)C1CCCN(C(=O)c2cc(C)oc2C)CC1 (stereo not given)	none (no result: LMP1 NFkB inh, MITF TRPM1 inh)
N/C(=N\OC(=O)c1ccc(Cl)c([N+](=O)[O-])c1)c1ccccc1	Peg3 promoter 75
COc1ccc(-c2cnc(C(O)c3ccc(-c4ccccc4)cc3)[nH]2)cc1 (stereo not given)	none (no result: LMP1 NFkB inh, MITF TRPM1 inh)
COc1cccc(-c2cnc(C(O)c3ccc(C)cc3)[nH]2)c1 (stereo not given)	none (no result: LMP1 NFkB inh, MITF TRPM1 inh)
COCCNC(=O)CCn1nc(-c2ccc(C)cc2)ccc1=O	none
O=[N+]([O-])c1ccc(Cl)cc1C=NNc1ccccn1	none
Cc1ccc2nc(N/N=C\c3ccc([N+](=O)[O-])o3)nc(-c3ccccc3)c2c1	TWEAK-Fn14 inh 66.9
Cc1cc(C)c(S(=O)(=O)N2CCN(C(=O)c3ccccc3OCc3c(C)noc3C)CC2)c(C)c1	LMP1 NFkB inh 45.5
CC(=O)c1ccc(N=Nc2ccc(C)cc2)cc1	TWEAK-Fn14 inh 68, TROY signal inh 61
Cc1cc(=O)oc2cc(OCC(=O)N3CCCC(C)C3)ccc12 (stereo not given)	none
COc1ccccc1NC(=O)COc1ccc(/C=N/NC(=O)CSCc2ccc(Cl)cc2)cc1	TROY signal inh 51
CC(=O)c1ccc(N=Nc2ccc(N(C)C)cc2)cc1	TWEAK-Fn14 inh 104, TROY signal inh 54
Cc1nnnn1/C(=C\c1ccccc1)C(=O)OCC(=O)N(C)C1CCS(=O)(=O)C1 (stereo not given)	none
CCOc1ccccc1NC(=O)NCc1ccc2c(c1)OCO2	Peg3 promoter 68
O=C(CSCC(=O)N1CCCc2ccccc21)Nc1nc(-c2ccccc2)cs1	TWEAK-Fn14 inh 52
COc1cccc(CNc2ncnc3ccc(-c4c(C)noc4C)cc23)c1	TWEAK-Fn14 inh 79.5, LMP1 NFkB inh inconclusive
O=C(/C=C/c1ccccc1[N+](=O)[O-])c1ccc(F)cc1	Peg3 promoter 107
Cc1ccc(N2CC(C(=O)Nc3cc(S(=O)(=O)N4CCCCC4)ccc3C)CC2=O)cc1 (stereo not given)	none (no result: MITF TRPM1 inh)
COc1ccc(/C=N/Nc2nc3ccccc3s2)cc1O	TWEAK-Fn14 inh 74.5, TROY signal inh 60.5
O=C1N(O)C2(C=CCCC2)/C(=N\O)C12CCCCC2 (stereo not given)	none
Cc1ccc(/C=C/C(=O)NCCCN2CCN(CCCNC(=O)/C=C/c3ccc(C)cc3)CC2)cc1	none
O=C1C=C(O)c2cccc(O)c2C1=O	none
CC(NC(=O)C12CC3CC(CC(C3)C1)C2)C(=O)NN=Cc1ccc([N+](=O)[O-])o1 (stereo not given)	MITF TRPM1 inh 62.1
O=C(NN1C(=O)C2C3C=CC(C4CC34)C2C1=O)c1cccc(Cl)c1 (stereo not given)	LMP1 NFkB inh 71
CCc1cc2c(Nc3ccc(O)cc3)nc(C)nc2s1	none
